Assay outcomes as filed in PubChem.
pPAFAH inh = pPAFAH enzyme inhibitors, primary screen, biochemical, fluorescence polarization, human | inhibition, % at 3.39 µM | AID 463082, 2010 | recombinant pPAFAH, FP-rhodamine probe fluorescence polarization | 1.5% of 330,000 active;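 active means inhibition above the mean inhibition across the screen plus 3 SD, cut at about 25% in these data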;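 further: inhibitors block binding of the rhodamine activity-based probe so polarization drops; 0% = enzyme with DMSO and 100% = wells lacking pPAFAH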
Target sequence (Q13093 whole entry, looked up): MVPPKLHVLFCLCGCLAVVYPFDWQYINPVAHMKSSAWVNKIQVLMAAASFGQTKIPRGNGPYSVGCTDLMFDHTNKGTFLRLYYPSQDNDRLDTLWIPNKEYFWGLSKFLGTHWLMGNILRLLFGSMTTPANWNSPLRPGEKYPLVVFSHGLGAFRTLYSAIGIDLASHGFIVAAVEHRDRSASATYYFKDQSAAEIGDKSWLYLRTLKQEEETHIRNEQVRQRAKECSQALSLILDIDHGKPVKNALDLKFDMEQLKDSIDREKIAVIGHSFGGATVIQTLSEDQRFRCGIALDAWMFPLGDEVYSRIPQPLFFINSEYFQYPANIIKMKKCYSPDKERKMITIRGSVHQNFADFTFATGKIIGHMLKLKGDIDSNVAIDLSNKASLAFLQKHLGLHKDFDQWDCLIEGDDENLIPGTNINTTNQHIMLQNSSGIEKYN
TCR-CD3 inh = inhibitors of human TCR-CD3 interaction, primary screen, biochemical, fluorescence, TAMRA-labeled TCR probe | 0.37% of 360,000 active | inhibition, % at 9.4 µM | AID 651800, 2012; in the data active means inhibition above about 19%;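 further: recombinant mutant TCR 2C K166C tagged with TAMRA read by polarization; 0% = receptor in buffer alone and 100% = receptor with positive control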
PAFAH2 inh = PAFAH2 enzyme inhibitors, primary screen, biochemical, fluorescence polarization, human. recombinant PAFAH2, FP-rhodamine activity probe. AID 492956, 2010. Platelet-activating factor acetylhydrolase 2, cytoplasmic (Homo sapiens), Q99487. 0.99% of 340,000 active. inhibition, % at 3.39 µM;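 active means inhibition above the mean over all tested compounds plus 3 SD, cut at about 30% in these data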;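 further: inhibitors block probe labeling of enzyme so polarization drops; 0% = enzyme with DMSO and 100% = wells lacking PAFAH2 protein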
PAFAH1B2 inh = PAFAH1B2 enzyme inhibitors, primary screen, biochemical, fluorescence polarization, human | Platelet-activating factor acetylhydrolase IB subunit alpha2 (Homo sapiens), P68402 | recombinant PAFAH1B2, FP-rhodamine activity probe | inhibition, % at 3.39 µM | 1.2% of 340,000 active | AID 492953, 2010;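 active means inhibition above the mean of all tested compounds plus 3 SD, cut at about 24% in these data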;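 further: 0% = enzyme with DMSO and 100% = wells lacking PAFAH1B2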
Target sequence (P68402 whole entry, looked up): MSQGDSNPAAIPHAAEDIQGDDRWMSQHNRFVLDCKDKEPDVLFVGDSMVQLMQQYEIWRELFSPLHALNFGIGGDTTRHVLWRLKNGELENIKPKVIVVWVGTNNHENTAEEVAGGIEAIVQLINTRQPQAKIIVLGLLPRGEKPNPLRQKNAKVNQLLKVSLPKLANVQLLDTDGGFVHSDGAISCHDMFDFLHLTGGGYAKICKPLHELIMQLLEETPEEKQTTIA
PAFAH1B3 FP inh = PAFAH1B3 enzyme inhibitors, primary screen, biochemical, fluorescence polarization, human; Platelet-activating factor acetylhydrolase IB subunit alpha1 (Homo sapiens), Q15102; recombinant PAFAH1B3, FP-rhodamine probe; inhibition, % at 3.39 µM; 0.28% of 340,000 active;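 active means inhibition above the screen-wide average of all tested compounds plus 3 SD, cut at about 25% in these data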;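 further: 0% = enzyme with DMSO only and 100% = wells lacking PAFAH1B3 protein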
pPAFAH confirm = pPAFAH (PLA2G7) enzyme inhibitors, confirmation, biochemical, fluorescence polarization, human | 72% of 2,300 active | recombinant pPAFAH, FP-Rh probe fluorescence polarization | shares compounds with pPAFAH inh | inhibition, % at 3.39 µM;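 active means mean inhibition of the triplicate above the hit cutoff set for the earlier primary screen, cut at about 25% in these data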;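 further: 0% = enzyme with DMSO and 100% = wells lacking pPAFAH enzyme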
* marks the source's active call; other numbers are inactive results. Compounds with a hit are over-represented: about 2.7% of the library has one in this group of screens.

Cc1cccc(Nc2nc(-c3c(C)nc4ccccn34)cs2)c1 was read as pPAFAH inh 30.4*, TCR-CD3 inh 8.8, PAFAH2 inh 0.7, PAFAH1B2 inh 1.7 and PAFAH1B3 FP inh 14.1.
Screening Cc1ccc(NS(=O)(=O)c2ccc(Cl)c(N=Nc3c(O)[nH]c(=O)[nH]c3=O)c2)cc1Cl returned pPAFAH inh 88.8*, TCR-CD3 inh -0.5, PAFAH2 inh 41.1*, PAFAH1B2 inh 15.6, PAFAH1B3 FP inh 26.0* and pPAFAH confirm 89.4*.
O=C(N[C@H](C(=O)N1CCC[C@H]1C(=O)NC1CCCC1)C1CCCCC1)C1CC1 was read as TCR-CD3 inh 4.3.
Screening Cc1cc(C)nc(N/N=C/C2=C(N3CCOCC3)C(=C/c3ccccc3)/CC2)n1 returned pPAFAH inh 64.6*, TCR-CD3 inh 5.1, PAFAH2 inh 2.9, PAFAH1B2 inh 1.8, PAFAH1B3 FP inh 3.9 and pPAFAH confirm 82.3*.
`CCCCCCC(=O)Nc1nc(C)c(-c2csc(Nc3cc(OC)ccc3OC)n2)s1` gave pPAFAH inh 47.2*, TCR-CD3 inh 6.5, PAFAH2 inh 16.4, PAFAH1B2 inh 10.8, PAFAH1B3 FP inh 18.3 and pPAFAH confirm 41.1*.
`COc1ccc(CCNC(=O)Cc2ccc(NC3=NC4CS(=O)(=O)CC4S3)cc2)c(OC)c1` (stereo not given) gave pPAFAH inh 36.4*, TCR-CD3 inh -6.8, PAFAH2 inh 2.8, PAFAH1B2 inh 4.3, PAFAH1B3 FP inh 4.8 and pPAFAH confirm 0.6.
`O=C1NC(=Nc2ccc3ccccc3c2)S/C1=C/c1ccco1` gave pPAFAH inh 55.2*, TCR-CD3 inh -3.9, PAFAH2 inh 5.2, PAFAH1B2 inh 12.7, PAFAH1B3 FP inh 1.2 and pPAFAH confirm 21.6.
`O=C(CSc1c(F)c(F)cc(F)c1F)Nc1ccc(C2SCCS2)cc1` gave pPAFAH inh 89.8*, TCR-CD3 inh 1.6, PAFAH2 inh 7.0, PAFAH1B2 inh -3.0, PAFAH1B3 FP inh 8.3 and pPAFAH confirm 4.5.
For Nc1[nH]c(C(=O)c2ccccc2)c(-c2ccccc2Cl)c1C(=O)NCCc1c[nH]c2ccccc12 the results were TCR-CD3 inh -0.4.
Screening Cc1ccccc1-c1cc2nc(C)c(Cl)c(=O)n2[nH]1 returned pPAFAH inh 2.0, TCR-CD3 inh -8.0, PAFAH2 inh 3.9, PAFAH1B2 inh 4.3 and PAFAH1B3 FP inh 13.8.
CC1CCN(S(=O)(=O)c2ccc(NC(=O)CN3CCCC3)cc2)CC1 was read as pPAFAH inh 7.6, TCR-CD3 inh 2.4, PAFAH2 inh -0.8, PAFAH1B2 inh 15.3 and PAFAH1B3 FP inh 3.7.
Screening N#C/C(=C\c1c(Cl)cccc1Cl)c1nc2ccccc2[nH]1 returned pPAFAH inh -2.1, TCR-CD3 inh 3.5, PAFAH2 inh 1.1, PAFAH1B2 inh 0.2 and PAFAH1B3 FP inh -0.2.
Screening CS(=O)(=O)c1nc(S(=O)(=O)c2ccc(Cl)cc2)c(N2CCN(CCO)CC2)s1 returned pPAFAH inh 5.3, TCR-CD3 inh 1.2, PAFAH2 inh 2.7, PAFAH1B2 inh 2.4 and PAFAH1B3 FP inh 7.9.
For S=c1[nH]nc(C2COc3ccccc3O2)o1 (stereo not given) the results were pPAFAH inh 44.3*, TCR-CD3 inh 3.8, PAFAH2 inh -3.9, PAFAH1B2 inh 3.0, PAFAH1B3 FP inh -6.0 and pPAFAH confirm 4.5.
For CCCCn1c(=O)[nH]c2nc3cc(N)ccc3nc2c1=O the results were pPAFAH inh 37.0*, TCR-CD3 inh 21.1*, PAFAH2 inh 26.5, PAFAH1B2 inh 13.7, PAFAH1B3 FP inh 3.9 and pPAFAH confirm 13.6.
Screening O=C(NCc1ccc(F)cc1)c1c2c(nc3ccccc13)CCC2 returned pPAFAH inh 35.7*, TCR-CD3 inh 9.5, PAFAH2 inh 4.9, PAFAH1B2 inh 4.9, PAFAH1B3 FP inh 1.8 and pPAFAH confirm 24.6*.
Screening COC1=C(c2ccccc2)C(=O)c2ccccc2C1=O returned pPAFAH inh 6.9, TCR-CD3 inh -1.8, PAFAH2 inh 4.4, PAFAH1B2 inh 4.7 and PAFAH1B3 FP inh 6.1.
Screening COc1ccc(OCCn2c(C)nc3ccccc32)cc1 returned TCR-CD3 inh 0.9.
`Cc1ccc(NC(=O)CCc2nnc3ccc(N4CCC(C)CC4)nn23)nc1` gave pPAFAH inh 1.9, TCR-CD3 inh -1.2, PAFAH2 inh 13.9, PAFAH1B2 inh 9.1 and PAFAH1B3 FP inh 1.7.
COc1cc(CNc2ccc(O)cc2)cc(Br)c1OCc1ccccc1 was read as pPAFAH inh 34.9*, TCR-CD3 inh 21.5*, PAFAH2 inh 9.8, PAFAH1B2 inh 8.3, PAFAH1B3 FP inh 4.6 and pPAFAH confirm 13.2.
For COc1ccc(-c2oc3ccccc3c2C(=O)OCc2ccccc2OC)cc1 the results were pPAFAH inh -7.0, TCR-CD3 inh 9.3, PAFAH2 inh -7.0, PAFAH1B2 inh -14.0 and PAFAH1B3 FP inh -6.8.
`Cc1nc2cc(-c3ccsc3-n3c(C)ccc3C)[nH]n2c(=O)c1Cl` gave pPAFAH inh 54.6*, TCR-CD3 inh 7.2, PAFAH2 inh 84.2*, PAFAH1B2 inh 3.0, PAFAH1B3 FP inh 5.5 and pPAFAH confirm 47.4*.
Screening Cc1cc(C(=O)N/N=C2\CC(=O)c3ccccc32)c(C)n1-c1ccc(F)cc1 returned pPAFAH inh 42.4*, TCR-CD3 inh 7.7, PAFAH2 inh 0.8, PAFAH1B2 inh 2.0, PAFAH1B3 FP inh 14.1 and pPAFAH confirm 31.8*.
C=CCn1c(SCC(=O)c2ccc(O)c(O)c2)nnc1-c1cccc(C)c1 was read as pPAFAH inh 35.0*, TCR-CD3 inh 13.8, PAFAH2 inh 29.3, PAFAH1B2 inh 9.4, PAFAH1B3 FP inh 8.5 and pPAFAH confirm 79.6*.
For CC1=C(C(=O)N(C(C)C)C(C)C)CC(CC(=O)NCCCCc2ccccc2)C(=O)N1CCCN1CCCC1=O (stereo not given) the results were TCR-CD3 inh -7.5.
`COC(=O)NN=C1CCC(c2ccccc2)CC1` (stereo not given) gave TCR-CD3 inh 0.7, PAFAH2 inh 1.1, PAFAH1B2 inh 3.1 and PAFAH1B3 FP inh 2.6.
O=C(OCc1cn([C@H]2CN(C(=O)C3CCCCC3)[C@@H](c3ccc(Cl)cc3)C[C@@H]2O)nn1)c1ccccc1 was read as TCR-CD3 inh -1.6.
For NC(=S)NN=Cc1ccc(-c2ccc(S(=O)(=O)Nc3ncccn3)cc2)o1 the results were pPAFAH inh 40.3*, TCR-CD3 inh 9.4, PAFAH2 inh 33.6*, PAFAH1B2 inh 9.9, PAFAH1B3 FP inh 30.6* and pPAFAH confirm 18.8.
